From PubChem
IL1B cytotox = HUVEC cytotoxicity counter-screen, IL-1B stimulated | HUVEC cell count loss, Hoechst imaging | cell count reduction, % at 2 µM | hit rate 0.41% among 94,000 | AID 845;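 active means cell count reduction more than 3 SD above the screen-wide mean, cut at about 70% in these data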
sEH act = increases human soluble epoxide hydrolase activity | purified human sEH enzymatic activity, activator screen | hit rate 0.04% among 91,000 | activation, % at 2 µM; in the data active means activation above about 37%
IL1B NFkB inh = blocks IL-1B driven NFkB nuclear translocation in HUVEC cells | hit rate 0.43% among 94,000 | inhibition, % at 2 µM | AID 796 | HUVEC IL-1B NFkB p65 nuclear translocation imaging;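 active means inhibition above about 30% together with a positive call from visual inspection of the well image, limit read from the data; inconclusive means inhibition above a set limit but visual check negative; inactive means inhibition not above a set limit, visual check negative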;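 further: nuclear over cytoplasmic p65 intensity ratio measured by imaging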
sEH inhibitor = blocks human soluble epoxide hydrolase activity. P34913. recombinant human sEH enzymatic activity assay. inhibition, % at 2 µM. hit rate 0.34% among 91,000. AID 707; in the data active means inhibition above about 80%
IL1B NFkB pot = enhances IL-1B driven NFkB nuclear translocation. hit rate 0.3% among 94,000. AID 819. HUVEC IL-1B NFkB p65 nuclear translocation imaging. activation, % at 2 µM;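 active means activation above 40%, about the mean plus 3 SD, also judged a hit on visual image review; inconclusive means activation above 40% but not a hit on visual review; inactive means activation not above 40% and no visual hit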;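 further: percent activation is computed from the nuclear over cytoplasmic p65 intensity ratio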
Cav32 inh = blocks human Cav3.2 T-type calcium channel | Cav3.2-expressing cells, Fluo-4 calcium fluorescence FDSS; stronger effect = lower value | O95180 | B-score at 10 µM | hit rate 4% among 100,000;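 active means single-dose well whose peak fluorescence ratio is a statistical outlier from its plate by either plate-standardised score or position-corrected B-score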
Target sequence (O95180 whole entry, looked up): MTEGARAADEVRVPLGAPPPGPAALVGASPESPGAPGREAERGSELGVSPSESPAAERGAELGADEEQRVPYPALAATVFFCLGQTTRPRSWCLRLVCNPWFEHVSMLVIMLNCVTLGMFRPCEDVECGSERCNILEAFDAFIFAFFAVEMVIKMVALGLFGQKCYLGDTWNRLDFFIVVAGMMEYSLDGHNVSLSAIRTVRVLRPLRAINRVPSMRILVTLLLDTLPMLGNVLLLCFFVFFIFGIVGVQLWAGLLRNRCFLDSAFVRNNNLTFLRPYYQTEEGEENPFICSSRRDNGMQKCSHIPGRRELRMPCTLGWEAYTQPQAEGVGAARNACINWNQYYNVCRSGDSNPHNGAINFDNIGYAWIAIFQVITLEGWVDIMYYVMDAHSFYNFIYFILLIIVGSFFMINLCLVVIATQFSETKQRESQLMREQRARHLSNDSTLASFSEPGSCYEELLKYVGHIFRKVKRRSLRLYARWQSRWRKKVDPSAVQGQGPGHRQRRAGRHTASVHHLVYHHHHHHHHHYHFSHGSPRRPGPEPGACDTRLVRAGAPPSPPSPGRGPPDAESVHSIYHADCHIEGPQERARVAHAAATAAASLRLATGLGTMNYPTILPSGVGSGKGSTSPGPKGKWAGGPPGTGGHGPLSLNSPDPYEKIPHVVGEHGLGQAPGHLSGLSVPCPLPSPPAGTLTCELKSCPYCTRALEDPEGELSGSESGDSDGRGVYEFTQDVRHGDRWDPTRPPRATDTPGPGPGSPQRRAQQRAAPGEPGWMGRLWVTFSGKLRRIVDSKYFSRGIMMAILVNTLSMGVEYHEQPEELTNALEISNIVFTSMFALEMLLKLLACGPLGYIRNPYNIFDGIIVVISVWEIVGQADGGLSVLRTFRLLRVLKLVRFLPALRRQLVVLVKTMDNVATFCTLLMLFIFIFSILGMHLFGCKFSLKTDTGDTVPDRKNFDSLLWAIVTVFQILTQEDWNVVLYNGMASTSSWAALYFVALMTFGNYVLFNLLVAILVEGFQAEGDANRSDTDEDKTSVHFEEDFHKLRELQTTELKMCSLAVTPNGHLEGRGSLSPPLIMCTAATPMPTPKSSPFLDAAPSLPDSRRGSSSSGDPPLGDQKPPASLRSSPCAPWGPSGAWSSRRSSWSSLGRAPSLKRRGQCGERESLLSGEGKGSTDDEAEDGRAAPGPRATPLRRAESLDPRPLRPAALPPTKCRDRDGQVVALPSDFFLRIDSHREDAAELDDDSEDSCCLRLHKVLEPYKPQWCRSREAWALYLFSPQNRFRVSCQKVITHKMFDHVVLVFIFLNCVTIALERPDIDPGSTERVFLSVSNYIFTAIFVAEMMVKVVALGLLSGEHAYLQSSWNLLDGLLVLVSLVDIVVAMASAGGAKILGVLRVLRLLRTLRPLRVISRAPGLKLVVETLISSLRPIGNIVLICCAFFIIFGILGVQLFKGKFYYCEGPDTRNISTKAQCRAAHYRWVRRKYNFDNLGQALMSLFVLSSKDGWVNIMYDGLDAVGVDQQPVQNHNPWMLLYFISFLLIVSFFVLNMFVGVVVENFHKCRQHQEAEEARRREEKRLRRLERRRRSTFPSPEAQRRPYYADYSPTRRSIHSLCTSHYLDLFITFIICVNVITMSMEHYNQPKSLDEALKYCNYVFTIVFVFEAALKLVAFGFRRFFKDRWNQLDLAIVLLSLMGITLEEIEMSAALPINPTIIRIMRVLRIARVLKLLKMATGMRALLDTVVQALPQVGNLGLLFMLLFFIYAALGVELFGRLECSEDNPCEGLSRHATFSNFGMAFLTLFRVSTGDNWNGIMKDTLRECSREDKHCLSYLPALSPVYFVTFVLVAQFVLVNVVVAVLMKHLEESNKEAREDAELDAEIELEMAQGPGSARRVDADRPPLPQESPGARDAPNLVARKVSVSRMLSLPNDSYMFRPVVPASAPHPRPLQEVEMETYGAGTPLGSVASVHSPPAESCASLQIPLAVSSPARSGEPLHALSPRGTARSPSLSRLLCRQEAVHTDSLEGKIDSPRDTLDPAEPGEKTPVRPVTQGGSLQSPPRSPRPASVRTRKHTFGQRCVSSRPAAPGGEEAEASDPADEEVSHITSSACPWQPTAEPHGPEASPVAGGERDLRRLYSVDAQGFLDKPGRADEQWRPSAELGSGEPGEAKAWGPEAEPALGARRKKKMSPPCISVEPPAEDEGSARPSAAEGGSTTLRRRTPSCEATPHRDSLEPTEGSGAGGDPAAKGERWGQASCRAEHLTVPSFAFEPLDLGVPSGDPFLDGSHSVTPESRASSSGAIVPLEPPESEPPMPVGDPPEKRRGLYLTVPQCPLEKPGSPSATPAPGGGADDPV
Each line names hits and unclear results; the compound was inactive in the other large screens. Hits are enriched below; roughly 4.6% of the tested compounds scored in any of these assays.

CC(=O)Nc1cccc(NC(=O)CSc2ncc(-c3ccc(Cl)cc3)n2Cc2ccco2)c1	Cav32 inh -3.8
CC(=O)NCc1nc2ccccc2n1Cc1ccccc1C	none
CSc1cccc(NS(=O)(=O)c2cccs2)c1	none
CCOC(=O)CN1C(=O)C(Sc2n[nH]c(-c3cccc(C)c3)n2)CCc2ccccc21 (centres undefined)	none (no result: IL1B cytotox, IL1B NFkB inh, IL1B NFkB pot)
CCCc1cc(=O)oc2c3c(c4c(c12)OC(C)(C)C=C4)OC(C)C(C)C3O (centres undefined)	Cav32 inh -6.8 (no result: IL1B cytotox, sEH act, IL1B NFkB inh, sEH inhibitor, IL1B NFkB pot)
CCOC(=O)c1cnc(SCC(=O)Nc2ccc(N3CCOCC3)c(Cl)c2)nc1N	none
CSCC[C@H](NC(=O)OC(C)(C)C)C(=O)N1CCC(C(=O)N[C@H](C(=O)O)C(C)C)CC1	none
Cc1nnc(N2CCN(Cc3ccccc3)CC2)[nH]c1=O	none
CCOc1ccccc1C1C(C(N)=O)=C(C)Nc2nc(-c3cccc(C)c3)nn21 (centres undefined)	none
Cc1nn(-c2ccccc2C(=O)O)c(=O)c2ccccc12	none
COc1ccc(N(CC(=O)NCCSCc2c(F)cccc2Cl)S(C)(=O)=O)cc1OC	none
Cc1ccc2c(CC(=O)N3CCN(S(=O)(=O)c4ccc5c(c4)OCCO5)CC3)coc2c1	Cav32 inh -5.6
O=C(CSCc1cccc(CSCC(=O)Nc2ccc3ccccc3c2)n1)Nc1ccc2ccccc2c1	none (no result: Cav32 inh)
O=c1cc(O)nc(SCc2ccc(Cl)cc2)[nH]1	Cav32 inh -6.9
Cc1cn(C(=O)C(C)N2C(=O)c3ccccc3C2=O)c(C)n1 (centres undefined)	IL1B cytotox 87
CCCNC(=O)c1nc2ncc(Br)cn2n1	none (no result: sEH act, sEH inhibitor)
COc1ccc(C(=O)NNC(=S)NC(=O)c2ccco2)cc1	Cav32 inh -5.54
CCC(=O)Nc1cccc2c1C(=O)N(C)C2=O	none
O=C1N(CC(=O)N2CCc3ccccc32)CCN1Cc1ccc(Cl)cc1	Cav32 inh -4.5
Cn1nc(OCC(N)=O)ccc1=O	none
O=C(CSc1nnc(-c2ccc(Cl)cc2)n1Cc1ccco1)Nc1ccc2c(c1)OCCO2	none (no result: IL1B cytotox, sEH act, IL1B NFkB inh, sEH inhibitor, IL1B NFkB pot)
O=C(CN1CCC(Cc2ccccc2)CC1)Nc1ccc2c(c1)OCCO2	Cav32 inh -4.1
CCCn1cc(SCC(=O)NCc2ccc3c(c2)OCO3)c2ccccc21	none
COc1cccc(-c2cc(C(=O)Nc3c(C)nn(Cc4ccccc4C)c3C)no2)c1	Cav32 inh -3.9
O=C(NCc1cccs1)c1cc(-c2ccccc2)nn1CC1CC(c2cccc([N+](=O)[O-])c2)=NO1 (centres undefined)	none (no result: IL1B cytotox, sEH act, IL1B NFkB inh, sEH inhibitor, IL1B NFkB pot)
CC1CN(c2nc3ccccc3nc2C(C#N)C(=O)NCc2ccc3c(c2)OCO3)CC(C)O1 (centres undefined)	Cav32 inh -7.9
CCOC(=O)CSCC(NC(=O)OC(C)(C)C)C(=O)OCC (centres undefined)	none (no result: Cav32 inh)
CS(=O)(=O)N(CC(=O)Nc1ccccc1Sc1ccccc1)C1CCCCC1	Cav32 inh -5.9
COc1ccc(C2NC(=O)c3sc(=S)n(-c4ccccc4)c3N2)cc1 (centres undefined)	Cav32 inh -8.4
O=C(NCc1ccco1)C(c1ccccc1)N(C(=O)Cc1cccs1)c1ccccc1 (centres undefined)	none
C=CCN(CC=C)CC(O)Cn1c2ccccc2c2ccccc21 (centres undefined)	Cav32 inh -3.4
Cc1cc(C(=O)NCCCN2CCN(c3cc(Cl)ccc3C)CC2)n(-c2ccccc2)n1	Cav32 inh -4.67
O=[N+]([O-])c1ccc(N2CCC(=NOCc3ccc(Cl)cc3)CC2)cc1	Cav32 inh -5.71 (no result: IL1B cytotox, sEH act, IL1B NFkB inh, sEH inhibitor, IL1B NFkB pot)
c1ccc(OCCSc2nc3ccccc3[nH]2)cc1	Cav32 inh -3.63
COc1ccc(S(=O)(=O)N2CCC(C(=O)N3CCc4ccccc4C3)CC2)cc1Cl	Cav32 inh -4.6
COc1ccc(Nc2nc3ccccc3nc2C)cc1	Cav32 inh -3.8
O=C(NC1CCCC1)c1nc2c(nnn2Cc2ccccc2Cl)c(=O)[nH]1	Cav32 inh -3.4
CCOC(=O)C(C)n1cnc2c(nnn2Cc2ccc(Cl)cc2)c1=O (centres undefined)	Cav32 inh -4.48
Cc1c(C(=O)O)sc(=S)n1-c1ccccc1	none
Cc1ccc(C(=O)c2coc3ccc(O)c(Cl)c23)cc1	Cav32 inh -5.15
NNC(=O)CN1C(=O)Nc2ccc(Br)cc2C1c1ccccc1 (centres undefined)	none
CCCN(CCC)C(=O)Cc1coc2ccc3ccccc3c12	Cav32 inh -6.3
CC(OC(=O)C1CCN(S(=O)(=O)c2ccc(Cl)cc2)CC1)C(=O)N1CCc2ccccc21 (centres undefined)	Cav32 inh -4.7
Cc1cc(Nc2cnc3ccccc3n2)n(-c2ccccc2)n1	Cav32 inh -4.62 (no result: sEH act, sEH inhibitor)
Cc1cccc(-c2noc(CCC(=O)NCc3ccccc3)n2)c1	none
O=C(NC1(C(F)(F)F)NC(=O)N(c2ccc(F)c(Cl)c2)C1=O)c1ccncc1 (centres undefined)	IL1B cytotox 87.8
C=CCn1c(CCCNC(=O)C(C)(C)C)nc2ccccc21	none (no result: IL1B cytotox, sEH act, IL1B NFkB inh, sEH inhibitor, IL1B NFkB pot)
CC1=C(C(=O)OCC2CCCO2)C(c2ccc(C)o2)C2=C(CC(c3ccc(F)cc3)CC2=O)N1 (centres undefined)	none
COc1ccc(Cl)cc1NC(=O)CN1CCC(n2nnc3cc(F)ccc32)CC1	IL1B cytotox 92, IL1B NFkB inh 100
CCc1sc(N(C(=O)Cc2ccccc2)c2ccc(F)cc2)nc1-c1ccccc1	Cav32 inh -5.3
O=C1c2oc3ccc(F)cc3c(=O)c2C(c2cccc(O)c2)N1CCCN1CCOCC1 (centres undefined)	none (no result: IL1B cytotox, sEH act, IL1B NFkB inh, sEH inhibitor, IL1B NFkB pot)
CC(=O)NCCC(=O)NCc1ccc(F)cc1	none
Cc1ccc(-c2noc(CCC(=O)Nc3cccc(C#N)c3)n2)cc1	Cav32 inh -4.2
O=C(NCCCn1ccnc1)c1cc(-c2ccc(Cl)cc2)nc2ccccc12	none
Cc1ccc(Nc2c([N+](=O)[O-])cc(C(=O)N3CC(=O)Nc4ccccc43)cc2[N+](=O)[O-])c(C)c1	none
O=C(CN1CCC(n2nnc3cc(F)ccc32)CC1)Nc1ccc2c(c1)CCC2	Cav32 inh -5.6
Cc1nc2c(cnn2-c2ccccc2Cl)c(=O)n1-c1ccc(C(C)C)cc1	Cav32 inh -6.2
O=C1Nc2ccccc2C1(c1ccccc1)c1ccccc1	Cav32 inh -9.5
CC1Cc2ccccc2N1C(=O)CCn1c(=O)oc2ccccc21 (centres undefined)	none (no result: sEH act, sEH inhibitor)
O=C(Cc1ccccc1)NC(Nc1ccccc1)C(Cl)(Cl)Cl (centres undefined)	Cav32 inh -4.2
CCOC(=O)CN1C(=O)C(Sc2n[nH]c(-c3ccc(C)cc3)n2)CCc2ccccc21 (centres undefined)	Cav32 inh -3.5 (no result: IL1B cytotox, IL1B NFkB inh, IL1B NFkB pot)
CC(=O)c1ccccc1OCCn1nnc(-c2ccc(C)cc2)n1	Cav32 inh -5.11
